Assay results as given in PubChem BioAssay (NCI).
Compounds without any hit were thinned out: in the full panel of roughly 83,000, 20% have a hit.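 48-hour exposure, single concentration, 96-well plates; percent growth endpoint where 0 means no net growth. Active: below 10.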 A number with no mark means an inactive call. Activity calls are given as the source filed them.

Each molecule was assayed on MDA-MB-468 breast (assay: NCI-60 one-dose screen, 48 h (100 = growth as untreated, 0 = no growth, -100 = all killed)). Conditions: 10 µM unless noted.

Compound | growth
O=C1/C(=C/c2ccc(O)cc2)Cc2ccc(Cl)cc21 | 65%
O=C1/C(=C\c2c[nH]c3ccccc23)c2ccccc2N1c1c(Cl)cccc1Cl | 8.39% (active)
Cc1cc(=O)oc2cc(OC(=O)CN3CCN(C)CC3)ccc12 | 101%
Cc1ccc(C2=NN3C(C2)c2cc(Br)ccc2OC32CCN(Cc3ccccc3)CC2)o1 (stereo not given) | 105%
COc1ccc(NC(=O)c2cc3ccccc3nc2Nc2cc(OC)c(OC)c(OC)c2)cc1 | 75.2%
Cc1cc(N)c2cc(NC(=O)/C=C\c3ccccc3Cl)ccc2n1 | -81.1% (active)
COC(=O)[C@@H](Cc1c[nH]c2ccccc12)NC(=O)CCCCOc1cc(O)c2c(=O)cc(-c3ccccc3)oc2c1 | 71.3%
Oc1c(CN2CCOCC2)cc(COCc2ccccc2)c2cccnc12 | 12.1%
COc1cc(C(=O)N/N=C/c2cc3cc(OCc4ccccc4)ccc3nc2OC)cc(OC)c1OC | 85.2%
O=C1/C(=C\c2cn(CC(O)CN3CCCCC3)c3ccccc23)c2ccccc2N1c1c(Cl)cccc1Cl (stereo not given) | -93.3% (active)
CC(=O)Oc1ccc(C2OC(c3ccc4ccccc4c3OC(C)=O)=NN2C(C)=O)c(OC(C)=O)c1 (stereo not given) | -14.4% (active)
Oc1ccc(-c2nnc(SCc3ccc(O)c4ncccc34)o2)cc1 | 10.8%
O=C1C(Cl)=C(Cl)C(=O)c2c1nc1n2CCCC1 | 96.7%
NS(=O)(=O)c1ccc(Nc2nc(SCC(=O)c3ccc(Cl)cc3)nc3ccccc23)cc1 | 82.4%
C=C(C)c1ccc(/C=N/NC(N)=S)cc1 | 70.6%
CCNC(=S)NN | 34.9%
O=S(=O)(NCc1ccccc1)c1ncnc2nc[nH]c12 | 108%
CCOC(=O)C1=C(C)Nc2nnc(Nc3ccccc3)n2C1c1ccccc1 (stereo not given) | 68.4%
CC1(COc2ccc3ncc(C#Cc4cncc(C(=O)Nc5cc(C(C)(C)C)on5)c4)n3n2)COC1 | 85%
COc1ccccc1Nc1nnc(-c2ccc(Cl)cc2)o1 | 14%

Compound | growth
COc1ccc(-c2ccc3c4c(cccc24)C(=O)N(N2C(=O)c4cccc5cccc(c45)C2=O)C3=O)cc1 | 96.5%
C/C(=C(/C)C1CC1CCNC1CCC(NC(=O)OC(C)(C)C)CC1)c1ccccc1 (stereo not given) | 35.3%
O=C(CSc1nnc(-c2ccc(Cl)cc2)n1-c1ccccc1)Nc1ccccc1Cl | 78.5%
CCOC(CN1CCN(CC(C)C(=O)c2ccccc2)CC1)c1ccccc1 (stereo not given) | 87.2%
O=C1c2cccc3cc([N+](=O)[O-])cc(c23)C(=O)N1CCN1CCCC1 | -53.4% (active)
CCCCOc1ccc(NC(=O)n2nc(N=NN(C)C)c3ccc(Cl)cc32)cc1 | 97.9%
CC1Cc2c(Cl)ncnc2N(C)c2ccc(O)cc21 (stereo not given) | -6.93% (active)
O=C(NNc1nc2cc(F)c(F)cc2n2c(CN3CC4CNCC4C3)ccc12)c1ncccn1 (stereo not given) | -10.6% (active)
CN(C)CCN(Cc1ccccc1)c1ccccc1 | 103%
CCOC(=O)NCCCC(=O)NCCc1ccccc1 | 105%
COC(=O)/C=C/c1cc(OC(C)=O)c2c(c1)[C@@H](C(=O)OC)[C@H](c1ccc(OC(C)=O)c(OC(C)=O)c1)O2 | -1.27% (active)
CN(C)CCC(=O)C1CC1 | 104%
Cc1cccc(-c2cc(O)c(C(=O)N3CCOCC3)s2)c1 | 14.1%
C/C(=N/N=C(N)N)c1ccc(Cl)cc1 | 95.7%
CCCN(CCC)CN(CCC)CCC | 106%
Cc1nnc(/N=C2\NC(=O)/C(=C/c3ccsc3)S2)s1 | 110%
CC(C)c1ccc(-n2c(=S)[nH]c3sc4c(c3c2=O)CCC(=O)C4)cc1 | 58.6%
NCCNc1ccc([N+](=O)[O-])cc1 | 110%
COc1nc2ccc(C)cc2cc1/C=[N+](\[O-])c1ccccc1 | 79.3%
Cc1ccc2[nH]c(=O)cc(-n3nncc3Cn3c4ccccc4c4ccccc43)c2c1 | 94.7%
